KCNH2 WT inh: inhibitors of human wildtype KCNH2 potassium channel; Q12809; U2OS, BacMam KCNH2, thallium flux FluxOr; active compounds read low; activity change, % at 1.84 µM; 340,000 tested, 0.37% active;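 active means maximum activity change below -70%; inconclusive means maximum activity change between -70% and -50%; inactive means maximum activity change above -50%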; further: on the % scale 0 is the no-effect control and ±100 the full control effect
Target sequence (Q12809 whole entry, looked up): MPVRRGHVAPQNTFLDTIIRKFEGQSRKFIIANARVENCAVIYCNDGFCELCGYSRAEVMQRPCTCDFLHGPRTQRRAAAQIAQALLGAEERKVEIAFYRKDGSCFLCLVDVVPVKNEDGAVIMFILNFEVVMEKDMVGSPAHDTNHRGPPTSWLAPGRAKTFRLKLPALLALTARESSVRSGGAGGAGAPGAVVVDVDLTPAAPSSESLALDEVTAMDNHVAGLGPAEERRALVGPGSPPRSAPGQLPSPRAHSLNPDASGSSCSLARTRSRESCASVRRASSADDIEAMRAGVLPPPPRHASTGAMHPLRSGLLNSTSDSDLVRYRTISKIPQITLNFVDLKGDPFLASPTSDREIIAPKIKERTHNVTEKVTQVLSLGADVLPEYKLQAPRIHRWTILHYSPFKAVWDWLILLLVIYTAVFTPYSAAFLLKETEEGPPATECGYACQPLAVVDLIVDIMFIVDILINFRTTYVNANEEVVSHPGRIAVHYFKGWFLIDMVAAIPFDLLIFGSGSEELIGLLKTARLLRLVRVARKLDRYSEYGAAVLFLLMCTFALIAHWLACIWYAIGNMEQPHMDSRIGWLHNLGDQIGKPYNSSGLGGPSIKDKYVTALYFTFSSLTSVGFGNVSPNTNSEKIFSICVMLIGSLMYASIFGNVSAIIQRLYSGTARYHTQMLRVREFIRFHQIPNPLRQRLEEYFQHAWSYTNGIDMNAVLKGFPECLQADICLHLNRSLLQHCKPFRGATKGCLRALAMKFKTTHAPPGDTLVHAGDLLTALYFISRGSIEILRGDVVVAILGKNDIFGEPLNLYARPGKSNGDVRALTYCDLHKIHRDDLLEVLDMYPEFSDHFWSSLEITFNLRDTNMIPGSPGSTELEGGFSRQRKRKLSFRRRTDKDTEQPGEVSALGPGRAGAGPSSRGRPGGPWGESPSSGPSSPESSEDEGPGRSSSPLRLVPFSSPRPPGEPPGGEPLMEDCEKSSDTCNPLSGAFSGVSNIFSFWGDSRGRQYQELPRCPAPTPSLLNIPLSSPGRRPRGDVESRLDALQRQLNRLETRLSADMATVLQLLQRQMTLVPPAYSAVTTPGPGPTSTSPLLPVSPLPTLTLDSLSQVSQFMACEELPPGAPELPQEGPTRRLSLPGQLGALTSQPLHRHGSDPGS
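U2OS cells were transduced with wild-type KCNH2 virus (2.03 x 10^8 / mL) for 4 h at room temperature, then cultured overnight at 37 C. Thallium flux was read with FluxOr dye. Rate constants were normalized to DMSO controls.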
gsp antag: gsp mutant antagonism | gsp-mutant cells, cAMP HTRF, 30 min | Potency, µM (titrated, usually from 76.9 µM), inactives show top-dose activity change, negative = inhibition, most hits filed as inhibitors | 340,000 tested, 0.4% active; calls by dose curve; cell line not stated here;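 further: intracellular cAMP measured with PDE inhibitor Ro 20-1724 present during compound exposure; potency means the concentration at half of the fitted maximal effect; on the % scale 0 is the no-effect control and ±100 the full control effect; nearly all actives have a fitted effect of over 65% in size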
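HTRF cAMP read-out (cAMP-d2 plus anti-cAMP antibody-K in lysis buffer, 30 min RT). Before lysis, cells are exposed to compounds with […] for 30 min at 37C in DPBS containing Ca/Mg, BSA and Tween 20.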
GRP78 ERSR act: induces the endoplasmic reticulum stress response in human glioma cells; U87-MG GRP78 promoter luciferase reporter, 16 h; Potency, µM, for inactives: at the highest dose activation, most hits filed as activators; 420,000 tested, 0.02% active; AID 602332; active means well fitted activation curve with a large enough effect; inconclusive means small, poorly fitted or top-dose-only effect; inactive means no such curve, though single readings can be large or run the other way; further: potency means the concentration at half of the fitted maximal effect; series mostly up to about 76 µM; % of control where 0% means no effect; nearly all actives have a fitted effect of over 35% in size
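Stably transfected U87-MG glioma cells carrying a GRP78-based luciferase sensor; 16 h compound incubation. Luminescence end-point read 10 min after Bright-Glo addition at room temperature.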
gsp ag: activates gsp, the McCune-Albright syndrome mutation | gsp mutant cells, cAMP HTRF, 30 min | Potency, µM (titrated, usually from 76.9 µM), for inactives: top-dose activation (cAMP increase), most hits filed as activators | 340,000 tested, 0.13% active | AID 624287; active means well fitted activation curve with a large enough effect; inconclusive means small, poorly fitted or top-dose-only effect, or another doubt; inactive means no such curve, though single readings can be large or run the other way; cell line not stated here;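 further: phosphodiesterase inhibitor Ro 20-1724 added with compounds to block cAMP breakdown; potency means the concentration at half of the fitted maximal effect; nearly all actives have a fitted effect of over 60% in size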
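Cells stably selected in G418 were plated at 2000/well, grown 16-24 hr, then given compounds in DMSO with the PDE inhibitor […] (300 uM solution added) for 30 min at 37C; cAMP was read by HTRF.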
pAkt inh: blocks phosphorylation of Akt. Neuro2A IGF-stimulated pAkt S473 HTRF, 20 min; active compounds read low. activity change, % for hits at 50 µM. 360,000 tested, 0.32% active; in the data active means activity change below about -80%; inconclusive means mostly about -51% to -80%; further: on the % scale 0 is the no-effect control and ±100 the full control effect
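Neuro2A cells in DMEM with 0.5% FBS, overnight at 37 deg C, given compound at single 50 µM final, then IGF (6 nM final) for 20 min at 37 deg C. Lysed; phospho-Akt Ser473 by HTRF after 24 h, 665/615 ratio.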
KCNH2 3.1 inh: KCNH2 3.1 (human) potassium channel inhibition; U2OS KCNH2 3.1, thallium flux FluxOr; active compounds read low; activity change, % (tested at about 1.8 µM); 340,000 tested, 0.95% active;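 active means maximum activity change below -70%; inconclusive means maximum activity change from -70% to -50%; inactive means maximum activity change above -50%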;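 further: thallium influx rate constant from kinetic fluorescence after stimulation buffer; on the % scale 0 is the no-effect control and ±100 the full control effect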
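Channel expression came from 3.1 mutant virus (1.77 x 10^8 /mL) applied to suspended U2OS cells for 4 h. Flux was tracked with FluxOr dye plus Red40 quencher, and kinetic rate constants normalized to controls.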
* marks the source's active call; other numbers are inactive results; i = inactive; ? = inconclusive; . = no result given; [ ] = another dose, or the depositor's remark. Shown are actives, neighbours in structure and some others; about 1.6% of the full set was active somewhere.

SMILES	KCNH2 WT inh	gsp antag	GRP78 ERSR act	gsp ag	pAkt inh	KCNH2 3.1 inh
COc1ccc(-c2csc(N3CCN(C(=O)c4ccco4)CC3)n2)cc1	0	50µM*	-6%	-97%	i	15
Nc1cc(N)nc(SCC(=O)N2CCN(S(=O)(=O)c3ccccc3)CC2)n1	-90*	7%	-7%	-7%	i	-11
CC[C@H]1OC(=O)C[C@@H](O)[C@H](C)[C@@H](O[C@@H]2O[C@H](C)C[C@H](N(C)C)[C@@H]2O)[C@@H](CC=O)C[C@@H](C)C(=O)/C=C\[C@]2(C)O[C@H]2[C@@H]1C	.	.	-7%	.	.	.
CC(C)(C)c1cc(C(=O)NCc2ccccc2)ccn1	-4	-14%	-1%	-31%	-88%*	6
COc1cccc(CNC(=O)C23CN(Cc4ccccc4)CC2C(c2ccc([N+](=O)[O-])cc2)=NO3)c1 (stereo not given)	-1	-1%	-2%	11%	i	-102*
O=C(Nc1ccc(-n2cccc2)cc1)C1CC1	7	11µM*	6%	-2%[15.4 µM]	i	5
CCOc1c(C)cc2[nH]c(CCC(=O)O)nc2c1C	-5	10%	8%	-19%	-112%*	-4
N#C/C(=C\c1ccc[nH]1)C(=O)Nc1ccccc1F	4	-4%	15%	?	i	-10
COC(=O)C1CCN(Cc2ccc3c(c2)CN(C(=O)c2ccc(-n4cnnn4)cc2)CCO3)CC1	.	.	-5%	.	.	.
COc1ccc(CCNc2ncnc3sc(C(=O)N4CCCCC4)c(C)c23)cc1OC	.	.	-4%	.	.	.
CCOc1ccc(-n2c(=S)sc3c(=O)n(-c4ccccc4)c(SCC(=O)O)nc32)cc1	14	-6%	0%	?	i	7
CCc1cc2c(=O)n(Cc3ccco3)c(SCC(=O)N(C)C3CCS(=O)(=O)C3)nc2s1 (stereo not given)	-90*	-34%	1%	-2%[15.4 µM]	i	-111*
COc1ccc(NC(=O)Cn2nnc(-c3ccccc3NC(=O)C3CC3)n2)cc1	3	-6%	-7%	4%	i	5
COc1ccc2c(c1)-c1nc(-n3ncc(C(=O)N(C)C(C)c4ccon4)c3C3CC3)ncc1CC2 (stereo not given)	.	.	-3%	.	.	.
Cc1ccc(C(=O)N(Cc2cc3cccc(C)c3nc2N2CCC(O)CC2)C2CC2)cc1	.	.	-5%	.	.	.
Cc1c(C(=O)N(C)Cc2cscn2)sc2ncnc(NC[C@H]3CCc4ccccc4O3)c12	.	.	1%	.	.	.
NC(=S)N/N=C/c1cccc(/C=N/NC(N)=S)c1	-3	6%	-2%	-16%[15.4 µM]	i	-128*
Cc1nonc1OCCNCCNc1ccc([N+](=O)[O-])cc1Cl	27	-3%	-1%	-15%	i	-1
Cc1ncc2c(c1CNC(=O)/C=C/c1cccs1)CCN(C(=O)c1c(C)noc1C)C2	.	.	-3%	.	.	.
Cc1cccc(C(=O)NC(=S)NNC(=O)c2ccc(Cl)cc2)c1	-8	-4%	35µM*	3%	i	3
COCCN(Cc1cc2ccc(C)cc2[nH]c1=O)S(=O)(=O)c1ccccc1	-218*	.	-3%	19%[15.4 µM]	i	7
c1ccc(-c2csc(-c3ccncc3)n2)cc1	4	-1%	0%	8%[15.4 µM]	i	-12
CCOC(=O)CNC(=O)c1ccc(C)cc1	-1	10%	4%	9%	i	2
Cc1ncc2c(c1CNC(=O)c1ccc3c(c1)OCO3)CCN(C(=O)c1cnsn1)C2	.	.	-6%	.	.	.
CCC[N+](CC#Cc1ccccc1)(CCC)CC(=O)OCC	23	4%	-4%	16%[15.4 µM]	i	-71*
SMILES	KCNH2 WT inh	gsp antag	GRP78 ERSR act	gsp ag	pAkt inh	KCNH2 3.1 inh
O=C1CC(c2cccc(Cl)c2)Cc2nc(N3CCN(c4ccccc4)CC3)ncc21 (stereo not given)	2	4%	-5%	31%	-97%*	2
O=[N+]([O-])c1ccc(O)c(Nc2ncnc3ccc(Br)cc23)c1	-13	35µM*	1%	0%	i	5
CC1(C)Cc2c(c(N3CCOCC3)nc3snc(NC(=O)c4ccccc4)c23)CO1	3	2%	-4%	17%	i	1
CCn1c(SCC(=O)Nc2ccc3c(c2)OCCO3)nnc1-c1cccs1	-1	8%	-3%	-2%	i	-81*
COc1cccc(-c2nnc(NC(=O)c3ccc(S(=O)(=O)N4CC(C)OC(C)C4)cc3)o2)c1 (stereo not given)	10	35µM*	-6%	-13%	i	2
CCN(CC(=O)NC(C)C)C(=O)C(CCSC)NC(=O)c1cccc(C)c1 (stereo not given)	-155*	-8%	-7%	?	i	-201*
CCOC(=O)c1c(NC(=O)CNC2CCCCC2)sc(C)c1C	6	-8%	-4%	15%	i	-83*
CCCCCN(CCCCC)C(=O)[C@H](CCC(=O)O)NC(=O)[C@H](Cc1ccc(OP(=O)(O)O)cc1)NC(C)=O	.	.	-1%	.	.	.
O=[N+]([O-])c1ccc(S(=O)(=O)N2CCN(c3ccnc4cc(Cl)ccc34)CC2)cc1	-124*	-20%	8%	9%	i	-92*
CCn1cc([N+](=O)[O-])c(C(=O)N2N=C(c3cccc4ccccc34)CC2c2ccccc2O)n1 (stereo not given)	-10	28µM*	-6%	14%	i	-17
COc1ccc(N(C)C(=O)C2CCCN2S(=O)(=O)c2cccc3nsnc23)c(OC)c1 (stereo not given)	-208*	-3%	-9%	-21%	i	-7
O=C(c1ccc2c(c1)OCO2)N1CCOc2ccc(CN3CCC(Oc4cccnc4)CC3)cc2C1	.	.	-7%	.	.	.
